# Test results taken from PubChem BioAssay (Tox21).
# Several values for one entry are separate records, joined by “and”; a condition that tells them apart may be missing. Equal values may be shown once. Inconclusive results are not listed. A call without a number means that no potency is given here. Some compounds were tested as several samples or in several runs, with calls that do not always agree. Activity calls are given as the source filed them. Unless noted, calls follow the shape of the dose curve; as a rule, active = well fitted curve in the direction sought with a large enough effect in the repeat runs; inconclusive = weak or mixed curves; inactive = no such curve, though single readings can be large; an effect the other way counts as inactive or inconclusive.
# How the values were obtained:
# [1] = qHTS assay to identify small molecule agonists of the NFkB signaling pathway - cell viability counter screen (AID 1159515; calls by dose curve; also: series mostly up to about 61 µM; nearly all actives have a fitted effect of over 55% in size)
# Procedure, shortened: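 Counter screen run alongside the NFkB-bla agonist assay: ME-180 reporter cells exposed to compounds for 5 hr, then lysed with CellTiter-Glo in the same wells. Luminescence, read after 30 min, reflects viable cells.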
# [2] = qHTS assay to identify small molecule antagonists of the retinoid-related orphan receptor gamma (ROR-gamma) signaling pathway - cell viability counter screen (AID 1159520); also: nearly all actives have a fitted effect of over 50% in size
# Procedure, shortened: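 Tet-on ROR gamma CHO cells were given compounds for 2 hr, then doxycycline hyclate at 1 uM final, and incubated 16 hr at 37 C. Viability was measured as ATP content by CellTiter-Glo luminescence.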
# [3] = biological target: Nuclear receptor ROR-gamma (Homo sapiens) (UniProt P51449); assay: qHTS assay to identify small molecule antagonists of the retinoid-related orphan receptor gamma (ROR-gamma) signaling pathway (AID 1159521; also: nearly all actives have a fitted effect of over 50% in size; also: potency is read from the fitted curve at half-maximal effect)
# Procedure, shortened: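 Screening format: cell-based luciferase reporter in CHO cells with doxycycline-inducible RORγ. Compound pre-exposure lasts 2 h, doxycycline is 1 uM final, induction runs 16 h at 37 C, and ONE-Glo luminescence is read.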
# [4] = qHTS assay to identify small molecule agonists of the AP-1 signaling pathway - cell viability counter screen (AID 1159525; calls by dose curve; also: nearly all actives have a fitted effect of over 55% in size; also: potency is read from the fitted curve at half-maximal effect)
# Procedure, shortened: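 Same-well cytotoxicity counter screen of the Tox21 10K library in ME-180 cells. The readout is ATP-dependent luminescence after 5 h compound treatment. Data are normalised to DMSO and tetra n-octyl ammonium bromide controls.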
# [5] = qHTS assay to identify small molecule antagonists of the retinoid acid receptor (RAR) signaling pathway - cell viability counter screen (AID 1159551); also: nearly all actives have a fitted effect of over 35% in size
# Procedure, shortened: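 Measured by luminescent ATP detection, viability reflects C3RL4 cells treated 6 h at 37 C with test chemicals in the presence of 1 uM (final) retinol.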
# [6] = qHTS assay to identify small molecule agonists of the retinoic acid receptor (RAR) signaling pathway (AID 1159553)
# Procedure, shortened: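 6 hr compound exposure (DMSO vehicle) of overnight-plated C3RL4 RARE-luc cells at 37 C; luminescence quantified after 30 min RT with luciferase reagent.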
# [7] = qHTS assay to identify small molecule antagonists of the estrogen related receptor (ERR) signaling pathway - cell viability counter screen (AID 1224818); also: series mostly up to about 46 µM
# Procedure, shortened: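 Compounds dissolved in DMSO were applied to ERR cells seeded at 2,000 per well 6 h earlier. Cell viability followed 17.5 h later via 30-min CellTiter-Fluor fluorescence.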
# [8] = qHTS assay to identify small molecule agonists of the estrogen related receptor (ERR) signaling pathway (AID 1224820)
# Procedure, shortened: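 After 6 h plating (2,000 cells/well) and 18 h compound treatment at 37 C, ERR cells were lysed with One-Glo and luminescence read after 30 min at room temperature.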
# [9] = tested on: estrogen-related receptor alpha (ERRalpha) with PGC-1alpha coactivator, human; assay: qHTS assay to identify small molecule antagonists of the estrogen related receptor signaling pathway with the pleiotropic PPARgamma coactivator (PGC) (AID 1224821; calls by dose curve;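 also: series mostly up to about 46 µM; lower luminescence signal means antagonism of PGC/ERR signalling; nearly all actives have a fitted effect of over 50% in size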)
# Procedure, shortened: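 Luminescence from One-Glo luciferase reagent (30 min, room temperature) measured after 18 h compound treatment at 37 °C. Cells carry the PGC/ERR reporter and were seeded 6 h prior to dosing.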
# [10] = qHTS assay to identify small molecule antagonists of the estrogen related receptor signaling pathway with the pleiotropic PPARgamma coactivator (PGC) cell viability counter screen (AID 1224822; also: series mostly up to about 46 µM)
# Procedure, shortened: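 Counter screen for cell viability: PGC/ERR cells, 6 h pre-incubation after plating, 17.5 h compound exposure at 37 C, fluorescence from CellTiter-Fluor after 30 min.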
# [11] = qHTS assay to identify small molecule agonists of the estrogen related receptor signaling pathway with the pleiotropic PPARgamma coactivator (PGC) (AID 1224823)
# Procedure, shortened: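 Luminescence from One-Glo reagent (30 min, room temperature) was read after 18 h compound treatment at 37 C of PGC/ERR cells plated 6 h beforehand; compounds delivered in DMSO by pin tool.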
# [12] = qHTS assay to identify small molecule antagonists of the estrogen related receptor (ERR) signaling pathway from Tox21 library - cell viability counter screen (AID 1224834); also: nearly all actives have a fitted effect of over 30% in size; also: potency is read from the fitted curve at half-maximal effect
# Procedure, shortened: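 Seeded ERR cells were rested 6 h at 37 C/5% CO2 before compounds, positive and negative controls or DMSO were added. Incubation continued for 17.5 h, and viability was then quantified by CellTiter-Fluor fluorescence.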
# [13] = qHTS assay to identify small molecule antagonists of the vitamin D receptor (VDR) signaling pathway - cell viability counter screen (AID 743225); also: nearly all actives have a fitted effect of over 50% in size; also: potency is read from the fitted curve at half-maximal effect
# Procedure, shortened: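 In this counter screen, VDR-bla HEK 293T cells receive test compound plus 3 nM final calcitriol for 16 h at 37C. Room-temperature steps of 2 h with the beta-lactamase substrate, then 30 min with CellTiter-Glo, precede the luminescence read.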
# [14] = qHTS assay to identify small molecule agonists of the RXR signaling pathway - cell viability counter screen (AID 1159529); also: nearly all actives have a fitted effect of over 50% in size; also: potency is read from the fitted curve at half-maximal effect
# Procedure, shortened: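 Viability read-out for the RXR-alpha agonist qHTS: luminescent CellTiter-Glo signal after 30 min at RT. HEK 293T bla reporter cells, 2% charcoal-stripped FBS, 16 hr compound incubation; tetraoctyl ammonium bromide as cytotoxic control.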
# [15] = qHTS assay to identify small molecule antagonists of the retinoic acid receptor (RAR) signaling pathway (AID 1159552; also: nearly all actives have a fitted effect of over 50% in size; also: potency is read from the fitted curve at half-maximal effect)
# Procedure, shortened: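 Using a RARE-driven luciferase construct in C3RL4 cells, retinol at 1 uM final provided the agonist stimulus while compounds were co-applied. After 6 hours at 37 C, luminescence was recorded to flag inhibitors of retinol signaling.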
# [16] = qHTS assay to identify small molecule agonists of the endoplasmic reticulum stress response signaling pathway (AID 1159516; active = well fitted activation curve with a large enough effect in the signal ratio in the repeat runs, not every such curve was filed as active; the % refers to the signal ratio)
# Procedure, shortened: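 For this screen, HeLa cells stably carrying beta-lactamase under the ER stress response element received test compounds, positive controls or DMSO for 5 hr at 37 C; B/G FRET substrate was then added and dual-wavelength emission recorded.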
# [17] = qHTS assay to identify small molecule agonists of the endoplasmic reticulum stress response signaling pathway - cell viability counter screen (AID 1159517; calls by dose curve)
# Procedure, shortened: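 In parallel with the ESRE reporter read, cytotoxicity was scored by CellTiter-Glo luminescence (30 min, room temperature) on HeLa ESRE-bla cells dosed for 5 hr.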
# [18] = qHTS assay to identify small molecule agonists of the AP-1 signaling pathway (AID 1159526; calls by dose curve)
# [19] = biological target: Retinoic acid receptor RXR-alpha (Homo sapiens) (UniProt P19793); assay: qHTS assay to identify small molecule agonists of the RXR signaling pathway (AID 1159527; calls by dose curve; also: nearly all actives have a fitted effect of over 35% in size)
# Retinoic acid receptor RXR-alpha (Homo sapiens), sequence (P19793 whole entry, looked up): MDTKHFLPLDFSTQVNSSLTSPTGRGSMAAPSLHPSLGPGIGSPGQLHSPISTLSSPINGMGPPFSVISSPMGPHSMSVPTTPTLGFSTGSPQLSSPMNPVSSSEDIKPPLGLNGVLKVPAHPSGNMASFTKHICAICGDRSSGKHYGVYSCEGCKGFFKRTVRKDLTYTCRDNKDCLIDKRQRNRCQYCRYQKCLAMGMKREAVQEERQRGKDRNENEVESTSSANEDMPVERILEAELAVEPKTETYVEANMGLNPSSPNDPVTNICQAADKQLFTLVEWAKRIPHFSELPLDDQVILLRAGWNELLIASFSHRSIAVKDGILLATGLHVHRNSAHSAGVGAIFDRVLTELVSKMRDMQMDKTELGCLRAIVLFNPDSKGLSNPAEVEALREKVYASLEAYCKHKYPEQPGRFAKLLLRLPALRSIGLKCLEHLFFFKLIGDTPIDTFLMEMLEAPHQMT
# Procedure, shortened: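 Fluorescence ratio readout (460 vs 530 nm) from GeneBLAzer RXR-alpha HEK 293T cells after 16 hr compound treatment; cells seeded 5 hr beforehand in low-serum, charcoal-stripped medium.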
structure (smiles),measurement,setting,value
OCc1c[nH]c2ccccc12,Potency,[1],inactive
same,Potency,[2],inactive
same,Potency,[3],inactive
same,Potency,[4],inactive
same,Potency,[5],inactive
same,Potency,[6],inactive
same,Potency,[7],inactive
same,outcome,[8],inactive
same,Potency,[9],inactive
same,Potency,[10],inactive
same,outcome,[11],inactive
O=C(Nc1ccc(Oc2ccc(Cl)cc2)c(Cl)c1)c1cc(I)cc(I)c1O,Potency,[1],inactive
same,Potency,[3],23.7 µM (active)
same,Potency,[4],inactive
same,Potency,[5],inactive
same,Potency,[6],inactive
same,Potency,[12],inactive
CCOC(=O)c1nc(C(Cl)(Cl)Cl)n(-c2ccc(Cl)cc2Cl)n1,Potency,[13],49 µM (active)
same,Potency,[1],inactive
same,Potency,[3],21.7 µM (active)
same,Potency,[4],inactive
same,Potency,[14],49 µM (active)
same,Potency,[5],inactive
Oc1ccc(Cl)cc1Sc1cc(Cl)ccc1O,Potency,[1],inactive
same,Potency,[3],19.3 µM (active) and 13.3 µM (active)
same,Potency,[4],54.8 µM (active) and inactive
same,Potency,[14],43.6 µM (active)
same,Potency,[15],26.6 µM (active)
same,Potency,[6],inactive
same,Potency,[12],30.6 µM (active) and 26.6 µM (active)
C=CC(=O)OCCn1c(=O)n(CCOC(=O)C=C)c(=O)n(CCOC(=O)C=C)c1=O,Potency,[13],43.6 µM (active)
same,Potency,[1],inactive
same,Potency,[2],inactive
same,Potency,[3],12.2 µM (active)
same,Potency,[4],inactive
same,Potency,[14],24.5 µM (active)
same,Potency,[12],17.2 µM (active)
CCCCCCCCCCCCCCCC(=O)OC[C@H](O)[C@H]1OC(=O)C(O)=C1O,Potency,[13],inactive
same,Potency,[1],inactive
same,Potency,[2],inactive
same,Potency,[5],inactive
COc1cccc(N)c1,outcome,[16],inactive
same,Potency,[17],inactive
same,Potency,[2],inactive
same,Potency,[3],inactive
same,Potency,[4],inactive
same,Potency,[18],inactive
same,Potency,[19],inactive
same,Potency,[14],inactive
same,Potency,[5],inactive
same,Potency,[15],inactive
O=C(NOCC1CC1)c1ccc(F)c(F)c1Nc1ccc(I)cc1Cl,Potency,[13],inactive
same,Potency,[1],inactive
same,Potency,[3],9.44 µM (active)
same,Potency,[5],inactive
same,Potency,[15],inactive
same,Potency,[12],18.8 µM (active)
C1CCCC1,Potency,[13],inactive
same,outcome,[16],inactive
same,Potency,[17],inactive
same,Potency,[2],inactive
same,Potency,[3],inactive
same,Potency,[4],inactive
same,Potency,[18],inactive
same,Potency,[19],inactive
same,Potency,[14],inactive
same,Potency,[5],inactive
same,Potency,[15],inactive
same,Potency,[6],inactive
same,Potency,[12],inactive
N#CC1(c2ccc(F)cc2)CCC(=O)CC1,outcome,[16],inactive
same,Potency,[17],inactive
same,Potency,[2],inactive
same,Potency,[3],inactive
same,Potency,[4],inactive
same,Potency,[18],inactive
same,Potency,[19],inactive
same,Potency,[14],inactive
same,Potency,[5],inactive
same,Potency,[15],inactive
same,Potency,[6],inactive
same,Potency,[12],inactive
